From article PMC7862700, “An all-to-all approach to the identification of sequence-specific readers for epigenetic DNA modifications on cytosine” come the findings set out here.

Assay in all cases: DAPPL (digital affinity profiling via proximity ligation, sequencing); 10 mM Tris-HCl pH 7.5, 50 mM NaCl, 1 mM DTT, 4% glycerol, room temperature, 30 min; GST-TFs on glutathione beads, 16-mer random dsDNA library, 0.1% formaldehyde crosslink after washing; high values mean tight binding
Holding throughout (settings): protein: recombinant; tags: N-terminal GST; dsDNA, one strand shown

One assay addresses T1, FLI1 (Homo sapiens, UniProt Q01543 1-452).
T1 sequence: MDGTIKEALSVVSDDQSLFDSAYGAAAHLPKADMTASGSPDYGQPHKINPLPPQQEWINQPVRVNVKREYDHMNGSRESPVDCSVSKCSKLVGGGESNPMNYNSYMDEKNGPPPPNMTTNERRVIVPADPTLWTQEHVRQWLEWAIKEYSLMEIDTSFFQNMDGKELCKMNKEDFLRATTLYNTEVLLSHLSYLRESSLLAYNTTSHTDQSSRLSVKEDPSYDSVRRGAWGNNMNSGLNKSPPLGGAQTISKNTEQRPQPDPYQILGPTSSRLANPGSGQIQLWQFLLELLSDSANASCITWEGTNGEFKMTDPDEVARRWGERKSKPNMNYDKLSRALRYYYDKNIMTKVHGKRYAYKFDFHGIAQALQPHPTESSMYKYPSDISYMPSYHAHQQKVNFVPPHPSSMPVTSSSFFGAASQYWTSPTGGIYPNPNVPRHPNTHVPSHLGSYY
The procedure, abridged:
(§1)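 Each value of binding signal is a hexamer's read frequency for a factor divided by the same hexamer's frequency in the tag-only sample. Barcoded, bead-captured GST fusions of human transcription factors made in yeast were pooled with that sample and incubated with 200 nmole of a random double-stranded 16-mer DNA library in Tris/NaCl/DTT/glycerol buffer at room temperature for 30 min. Washing, 0.1% formaldehyde crosslinking, proximity ligation, PCR and Illumina NextSeq500 sequencing followed.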

The next assay deals with T2, ELK1 (Homo sapiens, UniProt P19419 1-428).
T2 sequence: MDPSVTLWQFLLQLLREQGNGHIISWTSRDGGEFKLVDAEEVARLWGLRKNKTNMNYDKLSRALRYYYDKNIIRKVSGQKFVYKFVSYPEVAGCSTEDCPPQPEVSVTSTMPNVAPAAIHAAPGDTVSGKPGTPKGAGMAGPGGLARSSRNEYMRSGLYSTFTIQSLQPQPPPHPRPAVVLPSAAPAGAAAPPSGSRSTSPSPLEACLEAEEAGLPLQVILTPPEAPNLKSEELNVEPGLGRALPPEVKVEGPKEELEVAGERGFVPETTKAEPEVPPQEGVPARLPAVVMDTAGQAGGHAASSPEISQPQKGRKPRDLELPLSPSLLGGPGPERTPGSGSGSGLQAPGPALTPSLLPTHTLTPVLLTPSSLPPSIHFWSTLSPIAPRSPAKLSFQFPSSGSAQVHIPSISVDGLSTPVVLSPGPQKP
The method, boiled down:
as §1

In a further assay the target is T3, GABPA (Homo sapiens, UniProt Q06546 1-454).
T3 sequence: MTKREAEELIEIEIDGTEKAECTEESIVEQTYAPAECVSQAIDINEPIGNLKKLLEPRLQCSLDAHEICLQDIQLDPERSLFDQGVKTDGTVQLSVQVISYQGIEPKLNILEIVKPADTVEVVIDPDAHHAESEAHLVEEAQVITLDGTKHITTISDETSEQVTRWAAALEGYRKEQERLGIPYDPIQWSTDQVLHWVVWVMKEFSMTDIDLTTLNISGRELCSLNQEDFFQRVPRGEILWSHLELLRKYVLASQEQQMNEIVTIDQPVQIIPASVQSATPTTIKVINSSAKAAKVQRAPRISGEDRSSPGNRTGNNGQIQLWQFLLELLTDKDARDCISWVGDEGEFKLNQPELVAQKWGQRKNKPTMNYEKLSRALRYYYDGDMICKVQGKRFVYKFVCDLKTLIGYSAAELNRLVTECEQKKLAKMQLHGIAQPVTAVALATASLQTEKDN
The procedure, abridged:
as §1

Another assay deals with T4, ERG (Homo sapiens, UniProt P11308 1-479).
T4 sequence: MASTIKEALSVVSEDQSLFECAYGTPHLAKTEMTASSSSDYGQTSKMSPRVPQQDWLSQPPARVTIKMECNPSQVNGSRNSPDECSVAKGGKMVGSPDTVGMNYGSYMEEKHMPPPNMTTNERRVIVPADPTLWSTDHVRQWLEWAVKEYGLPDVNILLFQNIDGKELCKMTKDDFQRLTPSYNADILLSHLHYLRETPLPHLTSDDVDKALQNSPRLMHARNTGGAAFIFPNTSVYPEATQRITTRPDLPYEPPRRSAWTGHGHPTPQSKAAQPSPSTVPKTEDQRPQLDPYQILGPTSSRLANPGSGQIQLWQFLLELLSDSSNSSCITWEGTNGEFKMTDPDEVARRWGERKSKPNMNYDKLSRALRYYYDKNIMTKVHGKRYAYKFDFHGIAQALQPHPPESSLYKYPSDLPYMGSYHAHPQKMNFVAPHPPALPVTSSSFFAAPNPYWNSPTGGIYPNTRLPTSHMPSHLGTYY
The procedure, abridged: as §1

For another assay, the target named is ELF1 (Homo sapiens, UniProt P32519 1-619). The procedure, abridged:
as §1

The next assay addresses T5, EHF (Homo sapiens, UniProt Q9NZC4 1-300).
T5 sequence: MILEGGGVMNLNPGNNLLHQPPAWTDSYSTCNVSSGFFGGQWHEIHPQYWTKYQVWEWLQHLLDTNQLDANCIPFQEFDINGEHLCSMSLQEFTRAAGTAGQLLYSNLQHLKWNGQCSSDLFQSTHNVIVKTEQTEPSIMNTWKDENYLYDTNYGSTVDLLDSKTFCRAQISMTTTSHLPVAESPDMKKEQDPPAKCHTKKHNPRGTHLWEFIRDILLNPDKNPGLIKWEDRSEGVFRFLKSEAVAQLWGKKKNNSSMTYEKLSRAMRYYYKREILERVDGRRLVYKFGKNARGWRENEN
The method, boiled down:
as §1

In another assay the target is SPI1 (Homo sapiens, UniProt P17947 1-270). The procedure, abridged:
as §1

The target of a further assay is SPIB (Homo sapiens, UniProt Q01892 1-262). The procedure, abridged:
as §1

Another assay has as its target T6, ELK3 (Homo sapiens, UniProt P41970 1-407).
T6 sequence: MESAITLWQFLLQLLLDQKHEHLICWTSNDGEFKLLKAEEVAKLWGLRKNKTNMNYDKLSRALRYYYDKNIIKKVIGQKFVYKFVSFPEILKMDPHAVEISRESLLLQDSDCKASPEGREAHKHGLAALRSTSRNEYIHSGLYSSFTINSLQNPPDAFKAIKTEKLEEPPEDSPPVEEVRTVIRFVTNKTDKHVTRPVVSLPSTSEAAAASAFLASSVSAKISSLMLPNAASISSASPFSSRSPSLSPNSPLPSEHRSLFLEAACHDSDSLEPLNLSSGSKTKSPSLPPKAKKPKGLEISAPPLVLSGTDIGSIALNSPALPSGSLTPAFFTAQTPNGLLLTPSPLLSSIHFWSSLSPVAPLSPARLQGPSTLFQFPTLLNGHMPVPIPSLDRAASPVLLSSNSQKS
The method, boiled down: as §1

A further assay addresses T7, FEV (Homo sapiens, UniProt Q99581 1-238).
T7 sequence: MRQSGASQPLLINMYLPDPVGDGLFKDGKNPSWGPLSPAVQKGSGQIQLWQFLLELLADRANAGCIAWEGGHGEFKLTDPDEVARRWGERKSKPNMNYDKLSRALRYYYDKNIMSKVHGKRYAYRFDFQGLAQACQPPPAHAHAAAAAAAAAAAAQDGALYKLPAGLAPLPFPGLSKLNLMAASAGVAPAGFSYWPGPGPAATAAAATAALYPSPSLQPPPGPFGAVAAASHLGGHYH
The procedure, abridged: as §1

The next assay deals with ETV5 (Homo sapiens, UniProt P41161 1-510). The method, boiled down:
as §1

The next assay concerns the target T8, SPIC (Homo sapiens, UniProt Q8N5J4 1-248).
T8 sequence: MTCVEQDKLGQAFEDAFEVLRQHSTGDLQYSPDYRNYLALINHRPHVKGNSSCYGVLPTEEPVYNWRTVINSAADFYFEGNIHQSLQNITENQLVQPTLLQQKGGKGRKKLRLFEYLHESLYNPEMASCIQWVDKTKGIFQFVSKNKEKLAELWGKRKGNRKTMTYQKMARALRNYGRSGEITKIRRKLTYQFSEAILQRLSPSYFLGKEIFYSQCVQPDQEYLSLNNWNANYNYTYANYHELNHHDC
The method, boiled down: as §1

In a further assay the target is ELF4 (Homo sapiens, UniProt Q99607 1-663). The method, boiled down:
as §1

A further assay concerns the target T9, ELK4 (Homo sapiens, UniProt P28324-2 1-405).
T9 sequence: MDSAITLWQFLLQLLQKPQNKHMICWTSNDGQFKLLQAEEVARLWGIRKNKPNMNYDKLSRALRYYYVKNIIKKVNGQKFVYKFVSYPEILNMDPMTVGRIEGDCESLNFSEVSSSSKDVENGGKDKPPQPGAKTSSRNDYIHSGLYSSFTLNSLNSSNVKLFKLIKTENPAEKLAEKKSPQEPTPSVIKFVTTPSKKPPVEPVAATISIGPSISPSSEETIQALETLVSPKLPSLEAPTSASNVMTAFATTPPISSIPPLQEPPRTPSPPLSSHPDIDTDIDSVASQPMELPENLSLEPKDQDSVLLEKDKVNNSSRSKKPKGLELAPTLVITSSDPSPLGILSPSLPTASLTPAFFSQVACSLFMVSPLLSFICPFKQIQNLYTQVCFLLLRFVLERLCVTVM
The procedure, abridged:
as §1

A further assay has as its target T10, ETV2 (Homo sapiens, UniProt O00321 1-342).
T10 sequence: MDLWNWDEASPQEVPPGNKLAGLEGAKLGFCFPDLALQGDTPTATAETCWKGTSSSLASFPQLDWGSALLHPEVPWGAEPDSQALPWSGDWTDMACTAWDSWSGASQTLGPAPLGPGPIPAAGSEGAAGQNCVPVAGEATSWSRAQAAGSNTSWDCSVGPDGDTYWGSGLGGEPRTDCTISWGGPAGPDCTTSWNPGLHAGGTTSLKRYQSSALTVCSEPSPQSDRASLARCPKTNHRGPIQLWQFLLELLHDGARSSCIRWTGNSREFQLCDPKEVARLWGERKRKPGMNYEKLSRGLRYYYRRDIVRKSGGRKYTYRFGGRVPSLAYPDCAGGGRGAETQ
The procedure, abridged:
as §1

For another assay, the target named is T11, ELF3 (Homo sapiens, UniProt P78545 1-371).
T11 sequence: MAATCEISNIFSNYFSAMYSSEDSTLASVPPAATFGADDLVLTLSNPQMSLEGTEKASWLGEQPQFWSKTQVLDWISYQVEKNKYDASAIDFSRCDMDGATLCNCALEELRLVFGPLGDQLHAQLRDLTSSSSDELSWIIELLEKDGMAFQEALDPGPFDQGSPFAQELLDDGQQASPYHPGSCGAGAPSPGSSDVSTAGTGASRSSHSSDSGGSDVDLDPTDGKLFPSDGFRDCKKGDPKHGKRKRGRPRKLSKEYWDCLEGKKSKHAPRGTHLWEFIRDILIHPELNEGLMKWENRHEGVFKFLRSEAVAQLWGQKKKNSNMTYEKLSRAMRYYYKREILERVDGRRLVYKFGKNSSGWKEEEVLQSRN
The method, boiled down: as §1

The next assay concerns the target ETV1 (Homo sapiens, UniProt P50549 1-477). The method, boiled down: as §1

ELF1, sequence (P32519 whole entry): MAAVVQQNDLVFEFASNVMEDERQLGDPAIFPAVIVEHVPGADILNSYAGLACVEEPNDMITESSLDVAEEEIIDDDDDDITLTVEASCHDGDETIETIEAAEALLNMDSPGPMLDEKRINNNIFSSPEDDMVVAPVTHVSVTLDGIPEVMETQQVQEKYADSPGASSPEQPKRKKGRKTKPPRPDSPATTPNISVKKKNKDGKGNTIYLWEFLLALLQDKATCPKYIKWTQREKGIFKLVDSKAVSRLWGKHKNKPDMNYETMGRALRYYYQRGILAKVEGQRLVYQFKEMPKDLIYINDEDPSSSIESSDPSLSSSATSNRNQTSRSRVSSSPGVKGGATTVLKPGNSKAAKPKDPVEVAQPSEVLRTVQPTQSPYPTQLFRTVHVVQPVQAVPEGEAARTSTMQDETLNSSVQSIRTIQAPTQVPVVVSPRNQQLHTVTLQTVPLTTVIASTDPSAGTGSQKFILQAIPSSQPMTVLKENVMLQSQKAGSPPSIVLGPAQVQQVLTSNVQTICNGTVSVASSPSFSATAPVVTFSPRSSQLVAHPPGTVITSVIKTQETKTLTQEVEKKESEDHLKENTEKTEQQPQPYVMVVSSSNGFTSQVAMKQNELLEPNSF
ELF4, sequence (Q99607 whole entry): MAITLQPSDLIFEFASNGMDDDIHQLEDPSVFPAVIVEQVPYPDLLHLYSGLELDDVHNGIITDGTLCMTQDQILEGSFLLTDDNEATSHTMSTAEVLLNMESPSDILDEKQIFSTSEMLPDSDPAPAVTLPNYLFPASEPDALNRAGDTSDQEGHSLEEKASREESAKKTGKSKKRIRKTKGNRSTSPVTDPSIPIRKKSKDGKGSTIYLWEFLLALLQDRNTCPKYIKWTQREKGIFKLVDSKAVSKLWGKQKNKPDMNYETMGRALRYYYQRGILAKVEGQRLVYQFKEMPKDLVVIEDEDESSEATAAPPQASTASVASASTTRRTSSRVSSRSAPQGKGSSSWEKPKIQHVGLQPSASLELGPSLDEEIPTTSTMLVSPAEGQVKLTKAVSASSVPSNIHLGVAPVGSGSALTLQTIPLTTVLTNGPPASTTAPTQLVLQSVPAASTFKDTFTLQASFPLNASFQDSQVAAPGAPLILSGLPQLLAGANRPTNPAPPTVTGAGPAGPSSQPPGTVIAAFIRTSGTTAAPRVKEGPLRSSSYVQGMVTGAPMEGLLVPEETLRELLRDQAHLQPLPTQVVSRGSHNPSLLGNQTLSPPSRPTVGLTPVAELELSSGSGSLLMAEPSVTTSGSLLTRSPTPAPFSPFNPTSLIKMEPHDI
ETV5, sequence (P41161 whole entry): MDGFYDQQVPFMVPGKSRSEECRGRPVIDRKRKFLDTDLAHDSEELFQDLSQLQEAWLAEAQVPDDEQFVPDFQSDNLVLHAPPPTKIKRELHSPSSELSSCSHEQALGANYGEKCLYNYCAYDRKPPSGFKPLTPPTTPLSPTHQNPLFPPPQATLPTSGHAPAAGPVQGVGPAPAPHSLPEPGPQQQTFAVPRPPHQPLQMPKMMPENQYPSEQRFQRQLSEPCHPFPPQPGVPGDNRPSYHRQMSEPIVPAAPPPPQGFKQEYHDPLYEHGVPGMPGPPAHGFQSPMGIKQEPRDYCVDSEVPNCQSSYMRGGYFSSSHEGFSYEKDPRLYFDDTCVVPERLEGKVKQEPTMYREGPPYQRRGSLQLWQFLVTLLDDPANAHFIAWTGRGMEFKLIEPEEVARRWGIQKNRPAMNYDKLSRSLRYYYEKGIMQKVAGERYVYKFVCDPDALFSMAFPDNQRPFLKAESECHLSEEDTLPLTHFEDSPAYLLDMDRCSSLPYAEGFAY
ETV1, sequence (P50549 whole entry): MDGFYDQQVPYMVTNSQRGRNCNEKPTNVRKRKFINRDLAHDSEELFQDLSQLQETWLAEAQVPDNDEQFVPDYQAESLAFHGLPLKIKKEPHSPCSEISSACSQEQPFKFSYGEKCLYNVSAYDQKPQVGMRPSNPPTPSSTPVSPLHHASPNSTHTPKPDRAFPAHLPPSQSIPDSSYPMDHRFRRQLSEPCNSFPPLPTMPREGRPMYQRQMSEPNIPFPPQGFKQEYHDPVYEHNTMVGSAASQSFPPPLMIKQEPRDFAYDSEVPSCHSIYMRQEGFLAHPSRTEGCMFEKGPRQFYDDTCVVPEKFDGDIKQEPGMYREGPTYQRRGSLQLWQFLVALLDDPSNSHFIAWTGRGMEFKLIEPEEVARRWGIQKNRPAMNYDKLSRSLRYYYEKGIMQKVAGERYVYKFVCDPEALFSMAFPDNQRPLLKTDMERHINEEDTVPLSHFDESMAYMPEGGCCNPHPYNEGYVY
SPIB, sequence (Q01892 whole entry): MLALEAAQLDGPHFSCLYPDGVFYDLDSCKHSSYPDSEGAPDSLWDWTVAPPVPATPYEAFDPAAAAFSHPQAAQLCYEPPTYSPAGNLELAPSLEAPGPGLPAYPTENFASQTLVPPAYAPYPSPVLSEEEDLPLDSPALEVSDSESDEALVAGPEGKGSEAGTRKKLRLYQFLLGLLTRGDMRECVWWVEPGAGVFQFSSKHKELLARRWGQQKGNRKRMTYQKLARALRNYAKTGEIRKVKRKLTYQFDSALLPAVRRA

As for AGGAAG, the binding signal was 1.24 fold enrichment (6-mer frequency, TF over GST control) with FLI1; 1.32 fold enrichment (6-mer frequency, TF over GST control) in the assay with ELK1; 1.24 fold enrichment (6-mer frequency, TF over GST control) with GABPA; 1.63 fold enrichment (6-mer frequency, TF over GST control) with ERG; 1.23 fold enrichment (6-mer frequency, TF over GST control) in the assay with ELF1; 1.57 fold enrichment (6-mer frequency, TF over GST control) with EHF. Moreover, the binding signal with SPI1 was 2.12 fold enrichment (6-mer frequency, TF over GST control); with SPIB, 1.44 fold enrichment (6-mer frequency, TF over GST control); with ELK3, 1.26 fold enrichment (6-mer frequency, TF over GST control); with FEV it was 1.24 fold enrichment (6-mer frequency, TF over GST control); in the assay with ETV5 it was 1.44 fold enrichment (6-mer frequency, TF over GST control); with SPIC, 1.51 fold enrichment (6-mer frequency, TF over GST control). The binding signal in the assay with ELF4 is 1.21 fold enrichment (6-mer frequency, TF over GST control); with ELK4 it was 1.11 fold enrichment (6-mer frequency, TF over GST control); with ETV2, 1.4 fold enrichment (6-mer frequency, TF over GST control); with ELF3, 1.52 fold enrichment (6-mer frequency, TF over GST control); in the assay with ETV1, 1.5 fold enrichment (6-mer frequency, TF over GST control).
